Test results from PubChem BioAssay AID1159580 (chemical genetic matrix, 2015).
Out of some 5,500 compounds screened, about 2,000 (36%) were called active. Inconclusive results (about 18%) are left out. Cut-off read from the data, not from the text of the source: active = normalized growth mostly below about 0.91 (no sharp cut-off); inconclusive = no clear call, values can overlap the other calls; inactive = mostly above about 0.92. Some of the results follow.

Assay: chemical genetic growth profiling, strain panel (AID 1159580);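 note: tested at 20 µM; growth read once vehicle control cultures reached saturation at 30 °C; 1 = growth at the plate median or of vehicle wells; lower values mean less growth of the strain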
Settings: growth OD

Measured: normalized growth

CCOc1ccc2c(c1)C(C)=CC(C)(C)N2
inactive: S. cerevisiae deletion strains, locus YJR043C, strain POL32, active compounds read low 0.979 | S. cerevisiae deletion strains, locus YJR075W, strain HOC1, active compounds read low 0.975 | S. cerevisiae deletion strains, locus YKL009W, strain mrt4, active compounds read low 0.988 | S. cerevisiae deletion strains, locus YKL068W, active compounds read low 0.989 | S. cerevisiae deletion strains, locus YKL085W, strain MDH1 (second series), active compounds read low 0.987 | S. cerevisiae deletion strains, locus YKL085W, strain MDH1, active compounds read low 0.987 | S. cerevisiae deletion strains, locus YKL160W, strain elf1, active compounds read low 0.996 | S. cerevisiae deletion strains, locus YKL190W, strain CNB1, active compounds read low 0.997 | S. cerevisiae deletion strains, locus YKR001C, strain vps1, active compounds read low 0.976 | S. cerevisiae deletion strains, locus YKR026C, strain gcn3, active compounds read low 0.979 | S. cerevisiae deletion strains, locus YKR091W, strain srl3, active compounds read low 0.98 | S. cerevisiae deletion strains, locus YLL001W, strain dnm1, active compounds read low 1 | S. cerevisiae deletion strains, locus YLL026W, active compounds read low 0.986 | S. cerevisiae deletion strains, locus YLL041C, strain sdh2, active compounds read low 0.989 | S. cerevisiae deletion strains, locus YLR027C, strain aat2, active compounds read low 1.01 | S. cerevisiae deletion strains, locus YLR039C, strain RIC1, active compounds read low 0.997 | S. cerevisiae deletion strains, locus YLR058C, strain SHM2, active compounds read low 0.984 | S. cerevisiae deletion strains, locus YLR102C, strain apc9, active compounds read low 0.992 | S. cerevisiae deletion strains, locus YLR221C, strain rsa3, active compounds read low 1 | S. cerevisiae deletion strains, locus YLR258W, strain gsy2, active compounds read low 0.997 | S. cerevisiae deletion strains, locus YLR262C, strain YPT6 (second series), active compounds read low 0.981 | S. cerevisiae deletion strains, locus YLR262C, strain YPT6, active compounds read low 0.969 | S. cerevisiae deletion strains, locus YLR268W, strain sec22, active compounds read low 0.924 | S. cerevisiae deletion strains, locus YLR320W, strain mms22, active compounds read low 0.982 | S. cerevisiae deletion strains, locus YLR330W, strain CHS5, active compounds read low 1 | S. cerevisiae deletion strains, locus YLR342W, strain FKS1 (second series), active compounds read low 0.999 | S. cerevisiae deletion strains, locus YLR342W, strain FKS1, active compounds read low 0.987 | S. cerevisiae deletion strains, locus YLR357W, strain rsc2, active compounds read low 0.963 | S. cerevisiae deletion strains, locus YLR370C, strain arc18, active compounds read low 0.998 | S. cerevisiae deletion strains, locus YLR371W, strain rom2, active compounds read low 0.976 | S. cerevisiae deletion strains, locus YLR384C, strain iki3, active compounds read low 0.989 | S. cerevisiae deletion strains, locus YLR418C, strain cdc73, active compounds read low 0.983 | S. cerevisiae deletion strains, locus YML016C, strain PPZ1, active compounds read low 0.984 | S. cerevisiae deletion strains, locus YML032C, strain rad52, active compounds read low 0.977 | S. cerevisiae deletion strains, locus YML120C, strain ndi1, active compounds read low 1 | S. cerevisiae deletion strains, locus YML124C, strain tub3, active compounds read low 0.989 | S. cerevisiae deletion strains, locus YMR058W, strain fet3, active compounds read low 0.988 | S. cerevisiae deletion strains, locus YMR078C, strain ctf18, active compounds read low 0.972 | S. cerevisiae deletion strains, locus YMR125W, strain sto1, active compounds read low 0.981 | S. cerevisiae deletion strains, locus YMR129W, active compounds read low 0.991 | S. cerevisiae deletion strains, locus YMR205C, strain PFK2, active compounds read low 0.987 | S. cerevisiae deletion strains, locus YMR223W, strain ubp8, active compounds read low 0.998 | S. cerevisiae deletion strains, locus YMR231W, strain pep5, active compounds read low 0.963 | S. cerevisiae deletion strains, locus YMR263W, strain SAP30, active compounds read low 0.981 | S. cerevisiae deletion strains, locus YMR307W, strain GAS1, active compounds read low 0.971 | S. cerevisiae deletion strains, locus YNL067W, strain RPL9B, active compounds read low 0.977 | S. cerevisiae deletion strains, locus YNL071W, strain lat1, active compounds read low 0.991 | S. cerevisiae deletion strains, locus YNL128W, strain TEP1, active compounds read low 0.99 | S. cerevisiae deletion strains, locus YNL153C, strain GIM3, active compounds read low 0.98 | S. cerevisiae deletion strains, locus YNL209W, strain ssb2, active compounds read low 0.994 | S. cerevisiae deletion strains, locus YNL233W, strain BNI4, active compounds read low 0.978 | S. cerevisiae deletion strains, locus YNL248C, strain rpa49, active compounds read low 0.986 | S. cerevisiae deletion strains, locus YNL250W, strain rad50, active compounds read low 0.986 | S. cerevisiae deletion strains, locus YNL271C, strain bni1, active compounds read low 0.968 | S. cerevisiae deletion strains, locus YNL298W, strain CLA4, active compounds read low 0.974 | S. cerevisiae deletion strains, locus YNL307C, strain MCK1, active compounds read low 0.985 | S. cerevisiae deletion strains, locus YNL322C, strain KRE1 (second series), active compounds read low 0.984 | S. cerevisiae deletion strains, locus YNL322C, strain KRE1, active compounds read low 0.993 | S. cerevisiae deletion strains, locus YNR049C, strain mso1, active compounds read low 0.989 | S. cerevisiae deletion strains, locus YNR052C, strain pop2, active compounds read low 1 | S. cerevisiae deletion strains, locus YOL006C, strain TOP1, active compounds read low 0.841 | S. cerevisiae deletion strains, locus YOL012C, strain htz1 1.09 | S. cerevisiae deletion strains, locus YOL147C, strain pex11, active compounds read low 0.98 | S. cerevisiae deletion strains, locus YOR001W, strain rrp6, active compounds read low 1.01 | S. cerevisiae deletion strains, locus YOR061W, strain CKA2, active compounds read low 0.981 | S. cerevisiae deletion strains, locus YOR069W, strain VPS5, active compounds read low 0.984 | S. cerevisiae deletion strains, locus YOR070C, strain gyp1, active compounds read low 0.995 | S. cerevisiae deletion strains, locus YOR080W, strain dia2, active compounds read low 0.989 | S. cerevisiae deletion strains, locus YOR083W, strain WHI5, active compounds read low 0.989 | S. cerevisiae deletion strains, locus YOR106W, strain vam3, active compounds read low 1 | S. cerevisiae deletion strains, locus YOR136W, strain idh2, active compounds read low 0.99 | S. cerevisiae deletion strains, locus YOR144C, strain elg1, active compounds read low 0.992 | S. cerevisiae deletion strains, locus YOR184W, strain ser1, active compounds read low 0.969 | S. cerevisiae deletion strains, locus YOR265W, strain rbl2, active compounds read low 1.03 | S. cerevisiae deletion strains, locus YOR270C, strain vph1, active compounds read low 1 | S. cerevisiae deletion strains, locus YOR290C, strain snf2, active compounds read low 0.991 | S. cerevisiae deletion strains, locus YOR316C, strain cot1, active compounds read low 0.983 | S. cerevisiae deletion strains, locus YPL051W, strain arl3, active compounds read low 0.985 | S. cerevisiae deletion strains, locus YPL055C, strain LGE1, active compounds read low 0.997 | S. cerevisiae deletion strains, locus YPL078C, strain atp4, active compounds read low 1.02 | S. cerevisiae deletion strains, locus YPL106C, strain sse1, active compounds read low 0.964 | S. cerevisiae deletion strains, locus YPL240C, strain hsp82, active compounds read low 0.991 | S. cerevisiae deletion strains, locus YPL241C, strain CIN2, active compounds read low 0.997 | S. cerevisiae deletion strains, locus YPR119W, strain clb2, active compounds read low 0.984 | S. cerevisiae deletion strains, locus YPR141C, strain kar3, active compounds read low 0.973 | S. cerevisiae deletion strains, locus YPR163C, strain tif3, active compounds read low 0.978 | S. cerevisiae deletion strains, locus YPR167C, strain met16, active compounds read low 0.987 | S. cerevisiae deletion strains, strain wtn01, active compounds read low 0.967 | S. cerevisiae strains, strain wild type, active compounds read low 0.996
